Source: PubChem
HIF activator: HIF pathway transcriptional activation; U2OS HRE-luciferase reporter, luminescence; normalized: DMSO 0%, desferrioxamine 100%; activation, % at 7.5 µM (by protocol); actives 0.32% (n = 300,000);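 active means mean activation of at least 10% of the iron chelator positive control signal, with at least half of replicates also reaching 10%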
ALR H2O2 inh: human ALR oxidase inhibition via reduced H2O2. P55789. purified ALR, DTT oxidation, H2O2 HRP-luminol luminescence. inhibition, % (concentration not given with the values). actives 3.8% (n = 290,000). AID 485317;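 active means mean replicate inhibition above about 79%, with every replicate also reaching it, limit read from the data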
Target sequence (P55789 whole entry, looked up): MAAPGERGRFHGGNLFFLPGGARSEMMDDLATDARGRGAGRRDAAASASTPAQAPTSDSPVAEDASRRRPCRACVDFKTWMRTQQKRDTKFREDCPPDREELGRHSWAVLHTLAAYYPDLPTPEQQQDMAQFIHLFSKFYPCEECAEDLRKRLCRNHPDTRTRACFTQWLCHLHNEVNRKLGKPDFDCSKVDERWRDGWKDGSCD
PfM18AAP inh-1: blocks P. falciparum M18 aspartyl aminopeptidase. recombinant PfM18AAP, H-Glu-NHMec fluorogenic cleavage. inhibition, % at 7.35 µM. actives 1.2% (n = 290,000). AID 1822;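 active means inhibition above the campaign mean inhibition over all tested compounds plus 3 SD, cut at about 28% in these data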
Mot1-301 SUMO: inhibitors of SUMOylation pathway: yeast Mot1-301 growth rescue; S. cerevisiae Mot1-301 growth rescue, ATP luminescence, 38.5C; percent above DMSO median, 100 means doubled; growth rescue, % at 18.8 µM; actives 1% (n = 320,000); AID 2716;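 active means every valid replicate shows activation above 250% relative to neutral control wells; inactive means the rest, any valid replicate at or below 250%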
PfM18AAP inh-2: PfM18AAP inhibition, confirmation. shares compounds with PfM18AAP inh-1. recombinant PfM18AAP, H-Glu-NHMec fluorogenic cleavage. inhibition, % at 7.35 µM. actives 28% (n = 2,400);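 active means mean inhibition over replicate wells above the hit cutoff set for the earlier primary screen, cut at about 29% in these data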
CTSL1 confirm: counter-screen for PFM18AAP inhibitors: confirmation of human cathepsin L inhibitors; 2,400 tested, under 10 active; inhibition, % at 5.96 µM; shares compounds with PfM18AAP inh-1; purified cathepsin L1, Z-Leu-Arg-MCA fluorescence;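 active means average inhibition across replicates above the hit cutoff set in the earlier primary screen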
Target sequence (P07711 whole entry, looked up): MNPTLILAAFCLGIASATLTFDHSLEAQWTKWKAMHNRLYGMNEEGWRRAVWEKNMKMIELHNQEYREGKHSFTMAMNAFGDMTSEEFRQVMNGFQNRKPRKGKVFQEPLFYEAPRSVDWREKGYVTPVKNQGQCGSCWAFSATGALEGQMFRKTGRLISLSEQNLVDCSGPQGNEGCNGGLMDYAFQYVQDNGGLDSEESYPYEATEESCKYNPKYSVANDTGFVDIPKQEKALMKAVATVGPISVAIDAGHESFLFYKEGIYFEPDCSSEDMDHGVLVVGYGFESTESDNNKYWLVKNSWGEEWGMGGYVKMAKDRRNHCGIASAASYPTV
Each line names hits and unclear results; the compound was inactive in the other large screens (follow-up assays come after a bar, where shown). The list is not random: actives were taken first. Their share in the collection is about 5.3%.

CC1C(=O)Nc2ccc(S(=O)(=O)NCCc3ccc(Cl)cc3)cc2NC1=O (stereo not given)	none
O=C(CSc1ccc(Cl)cc1)N/N=C/c1cccnc1	none
Cc1c(C=Nc2ccc(S(=O)(=O)CCO)cc2)c(O)[nH]c(=O)c1C#N	none (no result: PfM18AAP inh-1)
C=CCn1c(-c2csc(-c3ccccc3)n2)n[nH]c1=S	none
O=[N+]([O-])c1cc2c(cc1/C=N/n1cnnc1)OCO2	PfM18AAP inh-1 39 (no result: Mot1-301 SUMO) | PfM18AAP inh-2 inactive | CTSL1 confirm inactive
CC(=O)c1c(C)[nH]c(C(=O)C(C)Sc2nnc(NC3CC3)s2)c1C (stereo not given)	none (no result: HIF activator, ALR H2O2 inh, PfM18AAP inh-1)
CCCC(C)c1nnc(NC(=O)CS(=O)(=O)Cc2ccccc2)s1 (stereo not given)	none
O=c1c2cc(N3CCOCC3)ccc2[nH]c(=S)n1Cc1ccccn1	PfM18AAP inh-1 44 | PfM18AAP inh-2 inactive | CTSL1 confirm inactive
CCOc1ccccc1N1CCN(C(=O)c2ccc(NS(=O)(=O)c3ccc4[nH]c(=O)[nH]c4c3)cc2)CC1	none (no result: PfM18AAP inh-1)
Cc1cc(N/N=C/c2ccc(O)c(C)c2O)nc(-c2ccccc2O)n1	PfM18AAP inh-1 44 | PfM18AAP inh-2 38 | CTSL1 confirm inactive
O=C(C1CC1)N1CCN=C1SCc1cccc(C(F)(F)F)c1	ALR H2O2 inh inconclusive
O=C1CSC(=S)N1/N=C/c1cccc(C(F)(F)F)c1	PfM18AAP inh-1 40 | PfM18AAP inh-2 inactive | CTSL1 confirm inactive
Cc1c(C(=O)c2no[n+]([O-])c2C(=O)c2cnn(C)c2C)cnn1C	PfM18AAP inh-1 59 | PfM18AAP inh-2 77 | CTSL1 confirm inactive
O=C(Nn1cnnc1)c1cc(Br)ccc1Cl	PfM18AAP inh-1 60 | PfM18AAP inh-2 55 | CTSL1 confirm inactive
CC(=O)Nc1ccc(C(=O)NNS(=O)(=O)c2ccc(C)cc2)cc1	none
COc1ccc(S(=O)(=O)Nc2cccc3c2O[C@@H](CN(C)Cc2ccc(C(=O)O)cc2)[C@@H](C)CN([C@H](C)CO)C3=O)cc1	none (no result: HIF activator, PfM18AAP inh-1)
Cc1cccc(Nc2nc3c(s2)CCCC3)c1	ALR H2O2 inh 96.2, PfM18AAP inh-1 32.2 | PfM18AAP inh-2 inactive | CTSL1 confirm inactive
CCN1/C(=C/C(C)=C/c2sc3ccccc3[n+]2CC)Sc2ccccc21	ALR H2O2 inh 99, PfM18AAP inh-1 44 | PfM18AAP inh-2 inactive | CTSL1 confirm inactive
COc1ccc(Nc2nc(NN)nc(C)c2[N+](=O)[O-])cc1	PfM18AAP inh-1 52 | PfM18AAP inh-2 inactive | CTSL1 confirm inactive
CCOc1ccc(NC(=O)c2sc3nc(N4CCOCC4)c4c(c3c2N)CC(C)(C)OC4)cc1	PfM18AAP inh-1 42 | PfM18AAP inh-2 inactive | CTSL1 confirm inactive
O=C(CCN1C(=O)C2CC=CCC2C1=O)Nc1nccs1 (stereo not given)	none
COc1ccc(C(=O)NCc2nnc(SCC(=O)Nc3nnc(C)s3)o2)cc1OC	PfM18AAP inh-1 47.3 | PfM18AAP inh-2 inactive | CTSL1 confirm inactive
C=CCn1c(-c2cccn(Cc3ccc(Cl)cc3Cl)c2=O)n[nH]c1=S	none (no result: ALR H2O2 inh)
CC(=O)Nc1cccc(OCC(=O)Nc2sccc2C(N)=O)c1	none
CCCCCCn1c(SCC(=O)OC)nc2c1c(=O)[nH]c(=O)n2C	PfM18AAP inh-1 48 (no result: ALR H2O2 inh) | PfM18AAP inh-2 inactive | CTSL1 confirm inactive
Nc1cc([N+](=O)[O-])cc2oc(-c3ccccc3)cc12	none
COc1cccc(/C=N/N2C(=O)CSC2=S)c1O	ALR H2O2 inh 98, PfM18AAP inh-1 32 | PfM18AAP inh-2 inactive | CTSL1 confirm inactive
CSc1ncc(C(=O)O)n1-c1ccc(F)cc1	none
Cc1cc(C)c2c(=O)n(CC(=O)Nc3ccc(Cl)cc3)sc2n1	PfM18AAP inh-1 57 | PfM18AAP inh-2 47 | CTSL1 confirm inactive
O=C(CNS(=O)(=O)c1ccccc1)OCC(=O)c1ccc([N+](=O)[O-])cc1	PfM18AAP inh-1 33 | PfM18AAP inh-2 inactive | CTSL1 confirm inactive
O=C(Nc1cccc(Cl)c1Cl)Nn1cnnc1	PfM18AAP inh-1 84.3 | PfM18AAP inh-2 76.9 | CTSL1 confirm inactive
N#C/C(=C\c1ccc(O)c(O)c1)C(=O)N1CCCC1	ALR H2O2 inh 100, PfM18AAP inh-1 56 | PfM18AAP inh-2 inactive | CTSL1 confirm inactive
CCOC(=O)C1=C(C)NC(SCC(=O)OC)=C(C#N)C1c1ccc(C(=O)OC)cc1 (stereo not given)	PfM18AAP inh-1 36 | PfM18AAP inh-2 inactive | CTSL1 confirm inactive
Cc1ccc(CC(=O)NCC(c2ccco2)N(C)C)cc1C (stereo not given)	none
O=[N+]([O-])c1ccc(Nc2nc(N/N=C/c3cccc(F)c3)nc(N3CCCC3)n2)cc1	PfM18AAP inh-1 44 | PfM18AAP inh-2 inactive | CTSL1 confirm inactive
CCc1nnc(NC(=O)CSc2nnc(CNC(=O)c3cc(OC)c(OC)c(OC)c3)o2)s1	PfM18AAP inh-1 40.8 | PfM18AAP inh-2 inactive | CTSL1 confirm inactive
COc1ccccc1-n1cc(-c2ccc([N+](=O)[O-])cc2)[nH]c1=S	PfM18AAP inh-1 32 | PfM18AAP inh-2 inactive | CTSL1 confirm inactive
Cc1ccc(S(=O)(=O)N2CCOCC2)cc1C(=O)NC(C)CCc1ccccc1 (stereo not given)	none (no result: HIF activator, PfM18AAP inh-1)
O=C1CC(c2ccccc2)=NN1c1nc(-c2ccccc2)cs1	PfM18AAP inh-1 33 (no result: ALR H2O2 inh) | PfM18AAP inh-2 inactive | CTSL1 confirm inactive
COc1cc(Cl)ccc1NC(=S)N(CCCN1CCOCC1)Cc1cn(C)c2ccccc12	PfM18AAP inh-1 32 | PfM18AAP inh-2 inactive | CTSL1 confirm inactive
Cc1nn(Cc2ccc(F)cc2)c2sc(C(=O)Nc3ccc(N4CCOCC4)cc3N3CCOCC3)cc12	none
CCN1C(C)=C(C)S/C1=C1\SC(=S)N(N)C1=O	PfM18AAP inh-1 76 (no result: ALR H2O2 inh, Mot1-301 SUMO) | PfM18AAP inh-2 inactive | CTSL1 confirm inactive
CC(C)CN(CCNC(=O)CC1Oc2ccccc2NC1=O)CC(C)C (stereo not given)	ALR H2O2 inh inconclusive (no result: HIF activator)
CCn1c(CSc2ncn[nH]2)nc2cc(C(=O)O)ccc21	PfM18AAP inh-1 48 (no result: ALR H2O2 inh) | PfM18AAP inh-2 inactive | CTSL1 confirm inactive
CCCCn1c(N)c(N(CC)C(=O)c2cc(S(=O)(=O)N3CCCCCC3)ccc2OC)c(=O)[nH]c1=O	none (no result: PfM18AAP inh-1)
COc1cc(/C=C2/C(=O)ON=C2C)cc(Cl)c1O	ALR H2O2 inh 91, PfM18AAP inh-1 32 | PfM18AAP inh-2 inactive | CTSL1 confirm inactive
O=C(COc1ccccc1)N/N=C/c1ccc([N+](=O)[O-])o1	PfM18AAP inh-1 39 | PfM18AAP inh-2 inactive | CTSL1 confirm inactive
N#CCSc1nnc(Cc2cccc3ccccc23)n1C1CCCCC1	none
CN(CC(=O)Nc1cc(Cl)cc(Cl)c1)Cc1cccs1	none (no result: ALR H2O2 inh)
O=C(CNc1ccc(Oc2ccccc2)cc1)N1CCOCC1	PfM18AAP inh-1 42 | PfM18AAP inh-2 inactive | CTSL1 confirm inactive
O=C(CSc1nncc2ccccc12)Nc1ccc(F)cc1	none
Cc1ccc(NC(=O)c2cc(N3C(=O)CCC3=O)ccc2N2CCCCC2)cc1	none
Cc1ccc(C(=O)COC(=O)CNC(=O)CNC(=O)c2ccc(C)cc2)cc1	none
O=C(Cc1ccc([N+](=O)[O-])cc1)N1CCN=C1SCc1ccccc1	none
